TDP1 inh: blocks human tyrosyl-DNA phosphodiesterase 1. Q9NUW8. recombinant TDP1, AlphaScreen DNA substrate cleavage. Potency, µM (titrated, usually from 130 µM), hits mostly inhibitors. hit rate 0.28% among 350,000. AID 485290; further: nearly all actives have a fitted effect of over 40% in size
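Enzyme-compound mixtures sat 15 min at room temperature, followed by a 5 min reaction with 15 nM final substrate and 10 min with AlphaScreen beads. Recombinant human Tdp1 was used at 1 nM final.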
TDP1 cell CPT: DT40-hTDP1 cell growth loss with CPT; Potency, µM (top dose mostly 46.2 µM), actives largely listed as inhibitors; AID 686979; chicken DT40 Tdp1-/-;hTDP1 cells + 20 nM CPT, ATP luminescence, 48 h; hit rate 12% among 420,000; further: nearly all actives have a fitted effect of over 55% in size
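Cell growth measured by CellTiter-Glo luminescence after a minimum 48 h, 37 C compound exposure with 20 nM CPT in Tdp1-knockout DT40 cells stably expressing hTDP1, seeded 400/well; qHTS titration format.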
ClpP mod: qHTS Assay for Activators of ClpP | ATP-dependent Clp protease proteolytic subunit (Bacillus subtilis (strain 168)), P80244 | purified B. subtilis ClpP, FRET peptide cleavage, 20 min | Potency, µM (top dose mostly 57.5 µM) | hit rate 1.9% among 340,000; active means well fitted falling curve with a large enough effect; inconclusive means small, poorly fitted or top-dose-only effect; inactive means no such curve, though single readings can be large or run the other way; further: the source files actives as falling curves though it sought activators and does not explain the sign; nearly all actives have a fitted effect of over 65% in size
Target sequence (P80244 whole entry, looked up): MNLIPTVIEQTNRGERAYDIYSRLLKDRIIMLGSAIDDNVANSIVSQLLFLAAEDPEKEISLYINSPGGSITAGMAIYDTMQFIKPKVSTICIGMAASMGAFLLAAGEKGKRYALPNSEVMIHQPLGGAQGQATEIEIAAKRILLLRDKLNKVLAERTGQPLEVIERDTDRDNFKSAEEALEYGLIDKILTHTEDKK
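Buffer: 100 mM Tris/HCl pH8, 100 mM KCl, 0.05% low protease BSA, 2.5% glycerol, 0.01% Tween-20. ClpP 10 microg/mL final; 20 min RT; delta FRET normalized to ADEP and DMSO controls.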
TDP1 cell noCPT: qHTS for Inhibitors of human tyrosyl-DNA phosphodiesterase 1 (TDP1): qHTS in cells in absence of CPT | DT40 Tdp1-/- hTDP1 cells, no CPT, ATP luminescence, 48 h | Potency, µM (highest dose often 46.2 µM), usual class: inhibitors | hit rate 15% among 420,000 | AID 686978, 2013; further: nearly all actives have a fitted effect of over 55% in size
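Chicken DT40 Tdp1-/- cells stably complemented with human TDP1 were seeded at 400 cells/well with DMSO in place of 20 nM camptothecin. After compound pinning, cells grew at least 48 hr at 37 °C; viability read by CellTiter-Glo luminescence.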
Of the large screens only hits and unclear results are named; the others gave an inactive call. Hits are enriched below; roughly 17% of the tested compounds scored in any of these assays. Unless noted, the call rests on the fitted dose curve; in most records, active means well fitted curve in the direction sought with a large enough effect; inconclusive means small, poorly fitted or top-dose-only effect, or another doubt; inactive means no such curve, though single readings can be large; an effect the other way counts as inactive or inconclusive.

O=C(/C=C/c1cn(CC(O)CN2CCCCC2)c2ccccc12)c1ccccc1 (centres undefined)	TDP1 cell CPT inconclusive, TDP1 cell noCPT inconclusive
CC(Sc1nc(=O)cc(N)n1CCc1ccccc1)C(=O)Nc1ccccc1C#N (centres undefined)	none (no result: TDP1 cell CPT, TDP1 cell noCPT)
Cn1cnc(S(=O)(=O)N2CCCCC2c2cc(C(=O)Nc3cccc4c3CCCC4)no2)c1 (centres undefined)	TDP1 cell CPT 21µM, TDP1 cell noCPT 13µM (no result: TDP1 inh)
Cc1cc(Cl)ccc1OCC(=O)N1CCC(c2nc3ccccc3o2)CC1	TDP1 cell CPT inconclusive, TDP1 cell noCPT 16µM
Cc1ccc(CNc2nc(-c3ccco3)nn2C(=O)c2ccccc2[N+](=O)[O-])cc1	TDP1 cell CPT inconclusive, TDP1 cell noCPT 18µM
Cc1nc2nc(NCc3ccc(Br)cc3)[nH]n2c(=O)c1Cc1ccccc1	TDP1 cell CPT inconclusive, TDP1 cell noCPT inconclusive
COc1ccc(NS(=O)(=O)c2ccc(N3CCOCC3)c(NC(=O)c3ccc(OC)cc3)c2)cc1	TDP1 cell CPT 16µM, TDP1 cell noCPT 16µM
Cc1ccc(C)c(NC(=O)CC2NCCNC2=O)c1 (centres undefined)	none
COc1ccc(CCN(C)CC(=O)Nc2cc(C)nc3ccccc23)cc1OC	TDP1 cell CPT inconclusive, TDP1 cell noCPT inconclusive (no result: ClpP mod)
O=[N+]([O-])c1ccc(Nc2cccc(F)c2)nc1	none
COc1cccc(N2CCN(c3c(C#N)c(C(F)(F)F)nn3C)CC2)c1	TDP1 cell CPT 23µM, TDP1 cell noCPT 8.2µM
COc1ccc(C)cc1NC(=O)N1CCCc2ccccc21	TDP1 cell CPT inconclusive, TDP1 cell noCPT 23µM (no result: TDP1 inh, ClpP mod)
O=C(c1cc(-n2cnnc2)ccc1Cl)N1CCN(c2nc(-c3ccccc3)cs2)CC1	TDP1 cell CPT 16µM, TDP1 cell noCPT 23µM
CCc1nc2cc(C(=O)NC3CCOC(C)(C)C3)cc(NC(=O)c3ccccc3OC)c2n1C (centres undefined)	none (no result: TDP1 inh, ClpP mod)
c1ccc2c(c1)nc(Nc1ccc3c(c1)OCO3)c1nnnn12	TDP1 cell CPT inconclusive, TDP1 cell noCPT 16.4µM
COc1ccc(C(=O)N2CCC3(CC2)CN(C(=O)Nc2cccc(C#N)c2)C3)cc1	TDP1 cell noCPT inconclusive (no result: TDP1 inh, ClpP mod)
COc1cc(Cl)c(C)cc1NC(=O)c1cnn(-c2ccc(F)cc2F)c1C1CCN(C(=O)OC(C)(C)C)CC1	TDP1 cell CPT inconclusive, TDP1 cell noCPT inconclusive
CCCCCCCCN1C(=O)[C@H](CC(=O)N2CCSCC2)C[C@@]2(C(=O)OCC)CCCC=C12	TDP1 cell CPT 21µM, TDP1 cell noCPT 21µM (no result: TDP1 inh)
CC(C)c1ccc(-n2cccc2/C=C2/C(=N)N3C=CSC3=NC2=O)cc1	TDP1 cell CPT inconclusive, TDP1 cell noCPT inconclusive
COc1ccc(C(=O)Nc2nc3ccc(OC)cc3s2)cc1	TDP1 cell CPT inconclusive, TDP1 cell noCPT inconclusive
COc1ccc(CN(Cc2ccco2)C(=O)COc2ccccc2OC)cc1	TDP1 cell CPT inconclusive, TDP1 cell noCPT 18.4µM
O=[N+]([O-])c1cc(Cl)cc(/C=N/Nc2nc3ccccc3s2)c1O	TDP1 cell CPT 0.326µM, TDP1 cell noCPT 0.92µM (no result: ClpP mod)
CCOC(=O)c1c(N)n(-c2ccccc2CC)c2nc3ccccc3nc12	none (no result: TDP1 cell CPT, TDP1 cell noCPT)
CCn1c(C(=O)NC2CCC(C)CC2)cc2sccc21 (centres undefined)	TDP1 cell noCPT inconclusive
N#CCCCSc1nnnn1-c1cc(C(F)(F)F)cc(C(F)(F)F)c1	none (no result: TDP1 cell CPT, ClpP mod, TDP1 cell noCPT)
C/C(=N\Nc1ccc(S(=O)(=O)N2CCCCC2)cn1)c1cccc(Br)c1	TDP1 cell CPT inconclusive, TDP1 cell noCPT 3.26µM
Cc1ccc(Nc2nc3c(S(=O)(=O)c4ccccc4)nnn3c3ccsc23)c(C)c1	TDP1 cell CPT inconclusive, TDP1 cell noCPT inconclusive
C[C@@H](c1ccccc1)N1C[C@@H](COCc2ccccc2)Oc2cc(N3CC[C@@H](N(C)C)C3)ccc2S1(=O)=O	TDP1 cell CPT inconclusive, ClpP mod inconclusive, TDP1 cell noCPT 15µM (no result: TDP1 inh)
COc1cccc2c1OC(=O)CC2c1ccc(C)cc1 (centres undefined)	none (no result: TDP1 cell CPT, ClpP mod, TDP1 cell noCPT)
CC1=C(C(=O)Nc2ccc(C)cc2C)C(c2ccc(Cl)cc2)n2nc(C(=O)OC(C)C)nc2N1 (centres undefined)	TDP1 cell CPT inconclusive, TDP1 cell noCPT 16µM
COc1ccc(C(=O)N2CCN(c3ncccn3)CC2)cc1	none (no result: TDP1 inh)
COc1ccc(C2CC(=O)NC(NC(=O)c3ccc(Br)cc3)=N2)c(OC)c1OC (centres undefined)	none
CCOc1ccc(NC(=O)CSc2cn(CCNC(=O)c3ccccc3F)c3ccccc23)cc1	TDP1 cell CPT inconclusive, TDP1 cell noCPT inconclusive
CC(C)=CCC/C(C)=C/CO/N=C1/C[C@@H](O)[C@@H](O)[C@@H]2[C@@H]3C(=O)N(c4cccc(Oc5ccccc5)c4)C(=O)[C@H]3CC[C@@H]12	none (no result: TDP1 cell CPT, ClpP mod, TDP1 cell noCPT)
Cc1ccc(-n2[nH]c(C)c(C=Nc3ccc(S(=O)(=O)Nc4nccs4)cc3)c2=O)cc1C	TDP1 cell CPT 8.2µM, TDP1 cell noCPT 18µM
C[C@H]1CN([C@@H](C)CO)S(=O)(=O)c2ccc(Br)cc2O[C@@H]1CN(C)Cc1cccc(F)c1	TDP1 cell CPT 16.4µM, TDP1 cell noCPT 16.4µM (no result: TDP1 inh)
O=C(CCC(=O)N1CC2CCCN2c2ccccc21)NCc1ccccc1F (centres undefined)	TDP1 cell CPT 11.6µM, TDP1 cell noCPT 18.4µM
COc1cc(CNCCc2ccc(F)cc2)ccc1OCc1ccc(Cl)nc1	TDP1 cell CPT 18.4µM, TDP1 cell noCPT 20.6µM
COc1cccc(OC)c1C(=O)Nc1ccc(-c2nc3ncccc3o2)cc1	ClpP mod 28µM, TDP1 cell noCPT inconclusive
COC(=O)CN(C(=O)CSc1nnc(-c2cccc(OC)c2)o1)c1ccc(OC)cc1	TDP1 cell CPT inconclusive, ClpP mod 15.8µM, TDP1 cell noCPT inconclusive
CCc1nc(SCC(=O)Nc2ccc(N(C)C)cc2)n[nH]1	TDP1 cell CPT 4.6µM, TDP1 cell noCPT 4.6µM
COc1ccc(/C=C/C(=O)Nc2ccc3nc4n(c(=O)c3c2)CCCC4)cc1OC	none
CCOC(=O)C1CCCN(c2cc(C)nc3cc(-c4ccc(Cl)cc4)nn23)C1 (centres undefined)	TDP1 cell CPT inconclusive, ClpP mod inconclusive, TDP1 cell noCPT 23µM
O=C(Nc1nccs1)c1cc(-c2ccccn2)nc2c(Cl)cccc12	TDP1 cell CPT inconclusive
CCN(CC)c1ccc(S(=O)(=O)N2CCOCC2)cc1NC(=O)c1cc(=O)c2ccccc2o1	TDP1 cell CPT 8.2µM, TDP1 cell noCPT 7.3µM
Cc1ccc(Nc2nc(C)nc3c2oc2ccccc23)cc1	TDP1 cell CPT inconclusive, TDP1 cell noCPT inconclusive (no result: ClpP mod)
O=C(O)c1ccc2c(c1)C(=O)N(Cc1ccco1)C2=O	none (no result: TDP1 inh)
Cc1ccc(-n2c(CCc3ccccc3)nnc2SCC(=O)NCc2ccccc2)cc1C	TDP1 cell CPT inconclusive, TDP1 cell noCPT 23µM
CC1(C)CC(=O)C2=C(C1)NC(SCC(=O)Nc1ccccc1)=C(C#N)C21CCCCC1	TDP1 cell CPT inconclusive, TDP1 cell noCPT inconclusive
COc1ccc(N(C(=O)c2snc(C(N)=O)c2N)C(C(=O)NC2CCCC2)c2cc(OC)ccc2OC)c(OC)c1 (centres undefined)	TDP1 cell CPT 23µM, TDP1 cell noCPT 29µM (no result: ClpP mod)
COCCCNC(=O)C[C@H]1C[C@H](C(=O)N2CCCCC2)[C@@]2(C)c3[nH]c4ccc(Cl)cc4c3CCN2C1=O	TDP1 cell CPT 21µM, TDP1 cell noCPT 13µM
Cc1oc(-c2ccccc2NC(=O)c2ccccn2)nc1CNC(=O)c1ccc(Oc2ccccc2)o1	none (no result: TDP1 inh, ClpP mod)
CCC(C)(C(=O)NC1CCCC1)N(Cc1ccco1)C(=O)c1ccc2c(c1)OCO2 (centres undefined)	TDP1 cell CPT 9.2µM, TDP1 cell noCPT 7.31µM
Cc1cc(N=Nc2ccc(C)c(N=Nc3cc(C)c(N)cc3N)c2)c(N)cc1N	TDP1 cell CPT inconclusive, TDP1 cell noCPT 12µM (no result: TDP1 inh)
COc1ccc(N2CCOCC2)c(NC(=O)c2ccc3c(c2)OCO3)c1	TDP1 cell CPT inconclusive, TDP1 cell noCPT 21µM (no result: TDP1 inh, ClpP mod)
COc1ccc(C(C)C)cc1S(=O)(=O)NCCc1c(C)[nH]c2c(Cl)cccc12	TDP1 cell CPT 29.1µM, TDP1 cell noCPT inconclusive
Cc1cccc(CS(=O)(=O)c2nnc([C@H](Cc3ccccc3)NC(=O)OC(C)(C)C)o2)c1	TDP1 cell CPT 1.3µM, TDP1 cell noCPT 1.5µM

Screening data deposited in PubChem BioAssay by National Center for Advancing Translational Sciences (NCATS).
